Assay results published in PubChem BioAssay (Tox21).
Where “and” joins values, the source holds several entries; their conditions need not be identical. Identical values can stand only once. More than one record can exist for a structure, and the calls need not agree. Calls of active or inactive are those of the source. Where a call stands in place of a potency, no number is given. Unless noted, the call rests on the fitted dose curve; in most records, active means well fitted curve in the direction sought with a large enough effect in the repeat runs; inconclusive means weak or mixed curves; inactive means no such curve, though single readings can be large; an effect the other way counts as inactive or inconclusive. Residues, ends and D or L forms follow the SMILES beside them.

Tests used:
[1] = qHTS assay to identify small molecule antagonists of the thyroid receptor (TR) signaling pathway - cell viability counter screen (AID 743064); further: nearly all actives have a fitted effect of over 50% in size
Method in brief: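 Compounds were tested on GH3.TRE-Luc cells in the presence of T3 at 1 nM final. Following 23.5 h at 37 °C, cell viability was quantified by CellTiter-Fluor.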

[2] = molecular target: Estrogen receptor (Homo sapiens) (UniProt P03372); experiment: qHTS assay to identify small molecule antagonists of the estrogen receptor alpha (ER-alpha) signaling pathway (AID 743069; active means well fitted curve in the direction sought with a large enough effect in the signal ratio in the repeat runs, not every such curve was filed as active; inconclusive means weak or mixed curves, or effect the other way; inactive means no such curve, though single readings can be large or run the other way; the % refers to the signal ratio)
Method in brief: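 Compound effects are measured against 17beta-estradiol stimulation in HEK293 cells with a UAS-controlled beta-lactamase reporter for ER-alpha. Exposure lasts 18 hr at 37C; LiveBLAzer B/G FRET substrate follows for 2 hr at room temperature.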

[3] = qHTS assay to identify small molecule antagonists of the estrogen receptor alpha (ER-alpha) signaling pathway - cell viability counter screen (AID 743074; calls by dose curve;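 further: HEK293 cells carrying ER-alpha-UAS-bla reporter stimulated with 17beta-estradiol; nearly all actives have a fitted effect of over 45% in size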)
[4] = molecular target: Estrogen receptor (Homo sapiens) (UniProt P03372); experiment: qHTS assay to identify small molecule agonists of the estrogen receptor alpha (ER-alpha) signaling pathway (AID 743075; calls by dose curve)
[5] = molecular target: Estrogen receptor (Homo sapiens) (UniProt P03372); experiment: qHTS assay to identify small molecule agonists of the estrogen receptor alpha (ER-alpha) signaling pathway using the BG1 cell line (AID 743079); further: nearly all actives have a fitted effect of over 20% in size
[6] = qHTS assay to identify small molecule antagonists of the estrogen receptor alpha (ER-alpha) signaling pathway using the BG1 cell line (AID 743080; calls by dose curve;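 further: BG1 cells stimulated with 17beta-estradiol alongside compound; nearly all actives have a fitted effect of over 25% in size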)
Method in brief: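 Seeding, 24 h rest, compound transfer from DMSO, 17beta-estradiol addition, 21.5 h incubation, CellTiter-Fluor (30 min, 37 C), then ONE-Glo (30 min, room temperature): this sequence was run on BG1-Luc-4E2 reporter cells.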

[7] = qHTS assay to identify small molecule antagonists of the estrogen receptor alpha (ER-alpha) signaling pathway using the BG1 cell line - cell viability counter screen (AID 743081);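 further: compound given together with 17beta-estradiol as the ER stimulus; nearly all actives have a fitted effect of over 45% in size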
[8] = molecular target: Aromatase (Homo sapiens) (UniProt P11511); experiment: qHTS assay to identify aromatase inhibitors (AID 743083); further: nearly all actives have a fitted effect of over 55% in size
[9] = qHTS assay to identify small molecule antagonists of the thyroid receptor (TR) signaling pathway (AID 743065); further: nearly all actives have a fitted effect of over 55% in size
Method in brief: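 Antagonism measured as loss of luciferase signal in GH3 cells stably carrying a TRE-luciferase reporter, co-treated with compound and T3 (1 nM final) for 23.5 h at 37 C. Viability was read in the same well by CellTiter-Fluor.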

[10] = tested on: thyroid hormone receptor (rat, GH3 cells); experiment: qHTS assay to identify small molecule agonists of the thyroid receptor (TR) signaling pathway (AID 743066; calls by dose curve)
Potency means the concentration at half of the fitted maximal effect.

Sequence of Estrogen receptor (Homo sapiens) (P03372 whole entry, looked up): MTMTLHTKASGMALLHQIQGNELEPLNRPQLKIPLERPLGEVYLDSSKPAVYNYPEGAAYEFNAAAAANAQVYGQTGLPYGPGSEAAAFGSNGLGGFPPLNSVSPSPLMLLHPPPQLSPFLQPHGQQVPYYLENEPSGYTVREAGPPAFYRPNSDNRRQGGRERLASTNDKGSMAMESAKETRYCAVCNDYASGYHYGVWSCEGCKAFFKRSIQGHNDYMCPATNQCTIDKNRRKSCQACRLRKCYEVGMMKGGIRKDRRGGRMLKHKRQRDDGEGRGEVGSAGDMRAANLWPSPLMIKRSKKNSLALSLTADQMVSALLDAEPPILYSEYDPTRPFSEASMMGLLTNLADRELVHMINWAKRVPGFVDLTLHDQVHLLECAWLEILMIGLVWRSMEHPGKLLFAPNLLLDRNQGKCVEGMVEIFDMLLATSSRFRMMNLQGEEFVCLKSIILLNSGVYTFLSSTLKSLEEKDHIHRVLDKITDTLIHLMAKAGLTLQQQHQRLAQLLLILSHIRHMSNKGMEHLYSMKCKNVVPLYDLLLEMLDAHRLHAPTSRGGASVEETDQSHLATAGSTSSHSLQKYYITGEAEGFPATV
Sequence of Aromatase (Homo sapiens) (P11511 whole entry, looked up): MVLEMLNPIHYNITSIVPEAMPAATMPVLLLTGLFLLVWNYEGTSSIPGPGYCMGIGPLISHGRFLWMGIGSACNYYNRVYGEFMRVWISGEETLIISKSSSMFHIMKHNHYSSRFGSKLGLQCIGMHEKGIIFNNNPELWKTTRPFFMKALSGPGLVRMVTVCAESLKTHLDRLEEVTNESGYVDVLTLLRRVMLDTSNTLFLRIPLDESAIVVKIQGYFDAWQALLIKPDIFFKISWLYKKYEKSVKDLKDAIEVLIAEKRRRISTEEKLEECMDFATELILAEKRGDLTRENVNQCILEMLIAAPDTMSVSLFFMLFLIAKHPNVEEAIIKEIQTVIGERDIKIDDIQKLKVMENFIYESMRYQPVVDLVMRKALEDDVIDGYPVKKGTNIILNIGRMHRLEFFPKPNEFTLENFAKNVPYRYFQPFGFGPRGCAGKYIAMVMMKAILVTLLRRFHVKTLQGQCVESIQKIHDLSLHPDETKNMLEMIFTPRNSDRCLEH

Compound	Potency [1]	Potency [2]	Potency [3]	Potency [4]	Potency [5]	Potency [6]	Potency [7]	Potency [8]	Potency [9]	Potency [10]
NC(=O)c1cnccn1	inactive	inactive	inactive	inactive	inactive	inactive	inactive	inactive		
CC1(C)[C@@H]2CC[C@@]1(C)C(=O)C2	inactive	inactive	inactive	inactive	inactive	inactive	inactive	inactive	inactive	inactive
Nc1ccn([C@H]2CC[C@@H](CO)O2)c(=O)n1	inactive	inactive	inactive	inactive	inactive	inactive	inactive	inactive	inactive	inactive
OC(Cn1cncn1)(Cn1cncn1)c1ccc(F)cc1F		inactive	inactive	inactive	inactive	inactive	inactive		inactive	inactive
CC(=O)NS(=O)(=O)c1ccc(N)cc1		inactive	inactive	inactive	inactive	inactive	inactive	inactive	inactive	inactive
O=S(=O)(O)NC1CCCCC1	inactive		inactive				inactive	inactive	inactive	inactive
Cn1c(=O)c2[nH]cnc2n(C)c1=O	inactive	inactive	inactive	inactive	inactive	inactive	inactive	inactive	inactive	inactive and 30.6 µM (active)
NC(N)=O		inactive	inactive	inactive	inactive	inactive	inactive	inactive	inactive	inactive
NS(=O)(=O)c1cc(C(=O)O)c(NCc2ccco2)cc1Cl		inactive	inactive	inactive	15 µM (active)	inactive	inactive		inactive	inactive
NC(=O)NC1NC(=O)NC1=O (centres undefined)	inactive		inactive				inactive	inactive	inactive	inactive
CC(O)C(=O)O (centres undefined)	inactive	inactive	inactive	inactive	inactive	inactive	inactive	inactive	inactive	inactive
Cc1cn([C@H]2C[C@H](N=[N+]=[N-])[C@@H](CO)O2)c(=O)[nH]c1=O	inactive	inactive	inactive	inactive	inactive and 17.7 µM (active)	inactive	inactive	inactive	inactive	inactive
c1ccc2[nH]ccc2c1	inactive		inactive				inactive	inactive	inactive	inactive
O=C(C1CCCCC1)N1CC(=O)N2CCc3ccccc3C2C1 (centres undefined)	inactive		inactive				inactive	inactive	inactive	inactive
CC(C)[C@@H]1CC[C@@H](C)C[C@H]1O	inactive		inactive				inactive	inactive	inactive	inactive
CCOc1ccc(NC(=O)CC(C)O)cc1 (centres undefined)	inactive		inactive				inactive	inactive	inactive	inactive
O=C(O)c1[nH]n(-c2ccc(S(=O)(=O)O)cc2)c(=O)c1N=Nc1ccc(S(=O)(=O)O)cc1	54.6 µM (active) and 50.9 µM (active)	inactive	inactive	inactive	inactive	inactive	inactive and 54.6 µM (active) and 64.1 µM (active)	inactive	inactive	inactive
Cn1cc[nH]c1=S	inactive	inactive	inactive	inactive	inactive	inactive	inactive	inactive	inactive	inactive
Cc1ccc(O)cc1	inactive		inactive				inactive	inactive	inactive	inactive
O=C(O)C(=O)O	inactive		inactive				inactive	inactive		
Nc1ccc(S(=O)(=O)c2ccc(N)cc2)cc1		inactive	inactive	inactive	inactive	inactive	inactive	inactive	inactive	inactive
O=C(O)CCCCC(=O)O		inactive	inactive	inactive	inactive	inactive	inactive	inactive	inactive	inactive
CCCCC(CC)COC(=O)/C=C/c1ccc(OC)cc1 (centres undefined)	inactive	inactive	inactive	inactive	inactive	inactive	inactive	inactive	inactive	inactive
COc1ccc2[nH]cc(CCNC(C)=O)c2c1	inactive	inactive	inactive	inactive	inactive and 55.3 µM (active)	inactive	inactive	inactive	inactive	inactive

Compound	Potency [1]	Potency [2]	Potency [3]	Potency [4]	Potency [5]	Potency [6]	Potency [7]	Potency [8]	Potency [9]	Potency [10]
CC(=O)Nc1nnc(S(N)(=O)=O)s1	inactive	inactive	inactive	inactive	inactive	inactive	inactive	inactive	inactive	inactive
CC(C)(Oc1ccc(C2CC2(Cl)Cl)cc1)C(=O)O (centres undefined)		inactive	inactive	inactive	inactive	inactive	inactive	inactive	inactive	inactive
CC(O)CO (centres undefined)	inactive	inactive	inactive	inactive	inactive	inactive	inactive	inactive	inactive	inactive
Oc1ccc(/C=C/c2cc(O)cc(O)c2)cc1	inactive and 27.6 µM (active) and 27.3 µM (active)		inactive	6.44 µM [inconclusive] (active) and 8.8 nM [inconclusive] (active) and 19.5 µM [inconclusive] (active)	7.17 µM (active) and 15.5 µM (active) and 9.69 µM (active)		inactive			inactive
CC(O)CN(CCN(CC(C)O)CC(C)O)CC(C)O (centres undefined)	inactive		inactive				inactive	inactive		
CCCCCCCCCCCCCCCC(=O)O	inactive		inactive				inactive	inactive	inactive	inactive
NNC(=O)c1ccncc1		inactive	inactive	inactive	inactive	inactive	inactive	inactive	inactive	inactive
O=S(=O)(O)c1ccc2cc(O)ccc2c1	inactive		inactive				inactive	inactive	inactive	inactive
CCCC(CCC)C(=O)O	inactive	inactive	inactive	inactive	inactive	inactive	inactive	inactive	inactive	inactive
N=C(N)c1ccc(OCCCCCOc2ccc(C(=N)N)cc2)cc1	60.8 µM (active) and 46.4 µM (active)	12 µM [inconclusive] (active) and 15.4 µM [inconclusive] (active) and 46.8 µM [inconclusive] (active)	inactive	inactive		11.9 µM (active) and 46.4 µM (active)	inactive	26.1 µM (active)	26.6 µM (active) and 60.8 µM (active) and 58.4 µM (active)	inactive
O=C(c1ccccc1)c1ccccc1	inactive		inactive				inactive	inactive		
Cc1ccc(C)c(OCCCC(C)(C)C(=O)O)c1		inactive	inactive	inactive	inactive	inactive	inactive	inactive	inactive	inactive
O=c1cc[nH]c(=S)[nH]1		inactive	inactive	inactive	inactive	inactive	inactive	inactive	inactive	inactive
NC(=O)c1ccccc1O		inactive	inactive	inactive	inactive	inactive	inactive	inactive	inactive	inactive
CCCC(O)C(CC)CO (centres undefined)		inactive	inactive	inactive	inactive	inactive	inactive	inactive	inactive	inactive
CNC[C@H](O)c1cccc(O)c1			inactive and 3.89 µM (active)				inactive	inactive	inactive	inactive
CCCCOC(=O)CC(CC(=O)OCCCC)(OC(C)=O)C(=O)OCCCC			inactive				inactive	inactive		inactive
Cc1noc(NS(=O)(=O)c2ccc(N)cc2)c1C		inactive	inactive	inactive	29.8 µM (active) and inactive	inactive	inactive	inactive	inactive	inactive
Cc1cc(=O)[nH]c(=S)[nH]1		inactive	inactive	inactive	inactive	inactive	inactive	inactive	inactive	inactive
O=c1ccc2ccccc2o1		inactive	inactive	inactive	18.8 µM (active) and inactive	inactive	inactive	inactive	inactive	inactive
COc1c2occc2cc2ccc(=O)oc12			inactive and 1.74 µM (active)				inactive			
NC(N)=NC(=O)c1nc(Cl)c(N)nc1N		inactive	inactive	inactive	inactive	inactive	inactive	inactive	21.1 µM (active) and 54.8 µM (active)	inactive
Cc1cc(=O)n(-c2ccccc2)n1C		inactive	inactive	inactive	inactive	inactive	inactive	inactive	inactive	inactive
Nc1ccc(S(=O)(=O)Nc2nccs2)cc1		inactive	inactive	inactive	inactive	inactive	inactive	inactive		

Compound	Potency [1]	Potency [2]	Potency [3]	Potency [4]	Potency [5]	Potency [6]	Potency [7]	Potency [8]	Potency [9]	Potency [10]
O=C(O)c1cccc([N+](=O)[O-])c1			inactive				inactive	inactive	inactive	inactive
Nc1ccc(C(=O)O)cc1		inactive	inactive	inactive	inactive	inactive	inactive	inactive		
CCC1(c2ccccc2)C(=O)NCNC1=O			inactive				inactive	inactive	inactive	inactive
OCCc1ccccc1			inactive				inactive	inactive	inactive	inactive
O=C1NC(=O)c2ccccc21			inactive				inactive	inactive	inactive	inactive
CC(=O)OCC(COC(C)=O)OC(C)=O			inactive				inactive	inactive	inactive	inactive
O=C(O)c1cccnc1			inactive				inactive	inactive	inactive	inactive
O=C(O)CS		inactive	inactive	inactive	inactive	inactive	inactive	inactive	inactive	inactive
C[C@]12C=CC(=O)C=C1CC[C@@H]1[C@@H]2[C@@H](O)C[C@@]2(C)[C@H]1CC[C@]2(O)C(=O)CO			inactive	inactive	inactive		inactive	inactive	inactive	inactive
COC(=O)[C@H](Cc1ccccc1)NC(=O)[C@@H](N)CC(=O)O (H-Asp-Phe-OMe)		inactive	inactive	inactive	inactive	inactive	inactive	inactive	inactive	inactive
CCCN(CCC)S(=O)(=O)c1ccc(C(=O)O)cc1			inactive				inactive	inactive	inactive	inactive
O=C(O)CCCCCCCC(=O)O			inactive				inactive	inactive	inactive	inactive
O=NO			inactive				inactive	inactive	inactive	inactive
O=C(O)c1cc(N=Nc2ccc(S(=O)(=O)Nc3ccccn3)cc2)ccc1O			inactive				34.5 µM (active)	inactive		
Cc1ccc(S(=O)(=O)NC(=O)NN2CCCCCC2)cc1		inactive	inactive	inactive	inactive and 30.6 µM (active)	inactive	inactive	inactive	inactive	inactive
Nc1ccc(O)c(C(=O)O)c1		inactive	inactive	inactive	inactive and 68.6 µM (active)	inactive	inactive	inactive		
CCCCC1C(=O)N(c2ccccc2)N(c2ccccc2)C1=O		inactive	inactive	inactive	inactive	inactive	inactive	inactive	inactive	inactive
O=C1CN(/N=C/c2ccc([N+](=O)[O-])o2)C(=O)N1		49 µM [inconclusive] (active)	inactive	2.39 µM [inconclusive] (active) and inactive	531 nM (active) and inactive	inactive	43.1 µM (active)	26.6 µM (active) and 43.1 µM (active)	inactive	inactive
CCCNC(=O)NS(=O)(=O)c1ccc(Cl)cc1		inactive	inactive	inactive	inactive	inactive	inactive	inactive	inactive	inactive
C/C=C/c1ccc(OC)cc1			inactive				inactive	inactive	inactive	inactive
O=C(c1ccccc1)C(O)c1ccccc1 (centres undefined)			inactive				inactive	inactive	inactive	inactive
O=C(O)CCC(=O)O		inactive	inactive	inactive	inactive	inactive	inactive	inactive	inactive	inactive
Cc1ccccc1C(OCCN(C)C)c1ccccc1 (centres undefined)		inactive	inactive	inactive	inactive	inactive	inactive	inactive	21.1 µM (active) and 27.3 µM (active)	inactive
C1N2CN3CN1CN(C2)C3			inactive				inactive	inactive	inactive	inactive
